Whole data set: some 8,300 sequences, median “log2 fold change of degron read counts, EGFP-low vs EGFP+ sorted cells (limma voom), compound-induced degradation” near -1.1, cut for the highest 2% near 3.2. Only a selection was taken, and the highest values are over-represented in it overall.
T1: CRBN, Q96SW2
T1 chain: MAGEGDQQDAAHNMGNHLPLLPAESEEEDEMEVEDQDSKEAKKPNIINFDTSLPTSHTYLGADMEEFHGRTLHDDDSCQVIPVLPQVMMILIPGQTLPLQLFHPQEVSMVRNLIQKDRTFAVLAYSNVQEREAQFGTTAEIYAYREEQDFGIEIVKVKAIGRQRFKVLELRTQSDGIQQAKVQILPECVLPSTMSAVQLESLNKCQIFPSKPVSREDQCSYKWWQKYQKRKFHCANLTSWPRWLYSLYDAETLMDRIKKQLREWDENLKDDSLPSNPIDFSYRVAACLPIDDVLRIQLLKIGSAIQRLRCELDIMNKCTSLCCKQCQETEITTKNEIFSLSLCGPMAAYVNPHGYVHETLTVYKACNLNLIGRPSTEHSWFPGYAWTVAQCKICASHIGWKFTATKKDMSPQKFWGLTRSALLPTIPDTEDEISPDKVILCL

B1: 46F_47D_49N_50I_52G_53A_54Q_55F_67L_, Q9UKT9 (peptide)
chain: FDCNICGAQFTQKGNLLRHIKL
B2: 46F_47R_49E_50Q_52G_53A_54L_55F_67L_, Q9UKT9 (peptide)
chain: FRCEQCGALFTQKGNLLRHIKL
B3: 46F_47R_49P_50I_52G_53H_54T_55F_67L_, Q9UKT9 (peptide)
chain: FRCPICGHTFTQKGNLLRHIKL
B4: 46F_47S_49E_50I_52G_53R_54Y_55F_67L_, Q9UKT9 (peptide)
chain: FSCEICGRYFTQKGNLLRHIKL
B5: 46F_47D_49N_50I_52G_53A_54R_55F_67L_, Q9UKT9 (peptide)
chain: FDCNICGARFTQKGNLLRHIKL
B6: 46L_47F_49P_50I_52G_53F_54M_55C_67L_, Q9UKT9 (peptide)
chain: LFCPICGFMCTQKGNLLRHIKL
B7: 46F_47Q_49P_50I_52G_53R_54D_55F_67L_, Q9UKT9 (peptide)
chain: FQCPICGRDFTQKGNLLRHIKL
B8: 46F_47E_49P_50Q_52G_53A_54V_55F_67L_, Q9UKT9 (peptide)
chain: FECPQCGAVFTQKGNLLRHIKL
B9: 46F_47W_49P_50I_52G_53A_54M_55F_67L_, Q9UKT9 (peptide)
chain: FWCPICGAMFTQKGNLLRHIKL
B10: 46F_47T_49P_50I_52G_53A_54P_55F_67L_, Q9UKT9 (peptide)
chain: FTCPICGAPFTQKGNLLRHIKL
B11: 46F_47T_49P_50I_52G_53A_54D_55F_67L_, Q9UKT9 (peptide)
chain: FTCPICGADFTQKGNLLRHIKL
B12: 46F_47W_49N_50I_52G_53A_54P_55F_67L_, Q9UKT9 (peptide)
chain: FWCNICGAPFTQKGNLLRHIKL
B13: 46F_47G_49P_50I_52G_53A_54D_55F_67L_, Q9UKT9 (peptide)
chain: FGCPICGADFTQKGNLLRHIKL
B14: 46F_47G_49N_50I_52G_53A_54P_55F_67L_, Q9UKT9 (peptide)
chain: FGCNICGAPFTQKGNLLRHIKL
B15: 46F_47T_49P_50I_52G_53H_54P_55F_67L_, Q9UKT9 (peptide)
chain: FTCPICGHPFTQKGNLLRHIKL
B16: 46F_47W_49P_50I_52G_53A_54P_55F_67L_, Q9UKT9 (peptide)
chain: FWCPICGAPFTQKGNLLRHIKL
B17: 46F_47H_49P_50I_52G_53A_54D_55F_67L_, Q9UKT9 (peptide)
chain: FHCPICGADFTQKGNLLRHIKL
B18: 46F_47H_49P_50I_52G_53A_54P_55F_67L_, Q9UKT9 (peptide)
chain: FHCPICGAPFTQKGNLLRHIKL
B19: 46F_47H_49D_50I_52G_53A_54P_55F_67L_, Q9UKT9 (peptide)
chain: FHCDICGAPFTQKGNLLRHIKL
B20: 46F_47G_49P_50I_52G_53A_54P_55F_67L_, Q9UKT9 (peptide)
chain: FGCPICGAPFTQKGNLLRHIKL

Molecular target: T1, CRBN, Q96SW2
Assay: log2 fold change of degron read counts, EGFP-low vs EGFP+ sorted cells (limma voom), compound-induced degradation; higher = more compound-induced degradation of the degron-EGFP fusion; degrons are variants of IKZF1/3 zinc finger 2; compound dose not given here
Settings: Jurkat, 18 h
[1] = compound: compound 19 (5-tert-butyl-thalidomide)
[2] = compound: compound 22 (5-morpholino-thalidomide)
[3] = compound: compound 33 (diphenyl IMiD analogue)
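Further: pooled lentiviral library of zinc finger degron-EGFP fusions in mCherry-positive Jurkat cells, FACS-sorted after compound exposure, with degron abundance counted by next-generation sequencing.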

Sequence	log2 fold change of degron read counts [1]	log2 fold change of degron read counts [2]	log2 fold change of degron read counts [3]	log2 fold change of degron read counts (compound: thalidomide)
B1	-0.355	-0.127	-0.237	0.552
B2	-3.49	-2.97	-0.178	-1.64
B3	-2.68	-2.91	-2.15	-2.02
B4	-0.304	-1.64	-1.28	-1.44
B5	1.3	0.634	-0.123	1.24
B6	2.71	2.77	2.05	0.947
B7	-1.62	-1.68	0.2	1.58
B8	-2.29	-2.41	0.278	0.0294
B9	2.54	2.77	2	0.329
B10	2.68	3.44	2.65	3.25
B11	-0.0637	1.88	2.02	2.53
B12	2.88	2.66	1.69	0.25
B13	1.78	0.634	1.7	0.267
B14	0.653	0.355	0.00441	-0.248
B15	-1.82	-0.901	0.0444	0.479
B16	3.28	3.35	2.63	1.37
B17	-0.22	-0.857	0.863	-0.761
B18	3.64	3.39	2.87	2.28
B19	3.18	2.85	1.67	0.346
B20	3.74	2.38	1.84	1.66

Reference: the supplement of paper PMC12645437, “Orthogonal IMiD-Degron Pairs Induce Selective Protein Degradation in Cells” (ACS Chemical Biology, 2025)
